Data on 6 compounds can be found in PubChem BioAssay (NCATS).

The structures appear in SMILES notation. Results filed as inconclusive are left out. A number with no mark means an inactive call. The source made the active and inactive calls. Calls follow the shape of the dose curve; as a rule, active = well fitted curve in the direction sought with a large enough effect; inconclusive = small, poorly fitted or top-dose-only effect, or another doubt; inactive = no such curve, though single readings can be large; an effect the other way counts as inactive or inconclusive.

Assay [1] in a line: HPAF-II Cancer Cell Toxicity qHTS against the NCATS CANVASS Library (AID 1347346). Also: potency is read from the fitted curve at half-maximal effect; nearly all actives have a fitted effect of over 55% in size. Summed up: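 Luminescence from CellTiter-Glo, added after 72 h compound exposure and a 15 min room-temperature incubation, served as the viability readout. HPAF-II cells (1000/well) received an 11-point concentration series.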
For orientation: Quantitative high-throughput screening tests each substance at several concentrations.

The nature of assay [2]: UWB1.289 Cancer Cell Toxicity qHTS against the NCATS CANVASS Library (AID 1347347). Also: nearly all actives have a fitted effect of over 60% in size. Also: potency is read from the fitted curve at half-maximal effect. Put shortly:
(§1)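 Step one: seed 1000 cells per well. Step two: incubate 4 h. Step three: add test compounds in 11 concentrations. Step four: culture 72 h, then add CellTiter-Glo and record luminescence after 15min.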

Assay [3] can be described thus: OV-SAHO Cancer Cell Toxicity qHTS against the NCATS CANVASS Library (AID 1347348). Also: nearly all actives have a fitted effect of over 55% in size. Also: potency is read from the fitted curve at half-maximal effect. Summed up:
as §1

Assay [4] is described as follows: SW1088 Cancer Cell Toxicity qHTS against the NCATS CANVASS Library (AID 1347350). Also: nearly all actives have a fitted effect of over 75% in size. Also: potency is read from the fitted curve at half-maximal effect. Summed up:
as §1

Assay [5] is described as follows: U-118MG Cancer Cell Toxicity qHTS against the NCATS CANVASS Library (AID 1347351). Also: potency is read from the fitted curve at half-maximal effect. Summed up: as §1
Assay [6] can be described thus: COV-362 Cancer Cell Toxicity qHTS against the NCATS CANVASS Library (AID 1347352). Also: potency is read from the fitted curve at half-maximal effect. Put shortly:
(§2)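 Luminescent ATP read-out (CellTiter-Glo, 15min at room temperature) measures survival after cells face an 11-point compound series for 72 hours at 37 degrees C/5% CO2.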

A short description of assay [7]: HPAF-II 12hr Apoptosis Induction qHTS against the NCATS CANVASS Library (AID 1347358). Also: 0% is about no effect. Put shortly: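 500 HPAF-II cells/well; cmpds 11-pt; 12 hr, 37 degrees C/5% CO2; Caspase-Glo 3/7 added, 15 min RT dark; luminescence read. Doxorubicin titration as control.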
Assay [8] is described as follows: HEK293 12hr Apoptosis Induction qHTS against the NCATS CANVASS Library (AID 1347361). Also: 0% is about no effect. Summed up: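 Read-out: Caspase-Glo 3/7 luminescence (DEVD substrate), 15 min RT. Preceded by 12 h compound exposure of HEK293, 500 cells/well, 11-pt qHTS titration; doxorubicin titration as control.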
Assay [9] is described as follows: qHTS for Hypoxia signaling pathway (HIF-1) agonists against the NCATS CANVASS Library (AID 1347375). Also: 0% is about no effect. Summed up: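 ME-180 HRE-bla reporter cells; 2,000/well, 0.5% dialyzed FBS; cpd added after 5 h, 17 h 37C/5% CO2; CCF4-AM 2 h RT; FRET 460/530 nm; CellTiter-Glo viability same wells, 30 min.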
A short description of assay [10]: qHTS for Antimalaria activity screened against the NCATS CANVASS Library (AID 1347380). Also: nearly all actives have a fitted effect of over 40% in size. Also: potency is read from the fitted curve at half-maximal effect.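 As to activity change, negative = inhibition: Plasmodium falciparum strain Dd2 asexual parasites grown in red blood cells; series mostly up to about 29 µM.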 Summed up:
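Dd2 strain, infected erythrocytes 2.5% Hct final / 0.3% parasitemia. 11-pt qHTS titration, 72 h, 37C, 5% O2, 5% CO2. Lysis buffer + SYBR Green, 18 h, fluorescence 485/535 nm.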

The nature of assay [11]: qHTS assay for small molecule disruptors of mitochondrial membrane potential screened against the NCATS CANVASS Library (AID 1347389). Also: nearly all actives have a fitted effect of over 60% in size. Also: potency is read from the fitted curve at half-maximal effect. As to activity change, negative = depolarization: series mostly up to about 46 µM; % is scaled to controls: 0 for no effect and ±100 for the full control effect. Put shortly:
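HepG2, 2,000 cells/well, attached overnight; compound 1 hr, 37C, 5% CO2; Mito-MPS dye 30 min, 37C; fluorescence 535 nm (monomer) and 590 nm (aggregate); decreased 590/535 ratio = depolarization.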

Assay [12] can be described thus: Secretion counterscreen for inhibitors of the SERCaMP assay screened against the NCATS CANVASS Library (AID 1347390).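 Also: light from luciferase secreted into medium read as a measure of general secretion; series mostly up to about 77 µM; % is scaled to controls: 0 for no effect and ±100 for the full control effect.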 Summed up:
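SH-SY5Y cells expressing constitutively secreted GLuc, 1000 cells/well, attached 4 h at 37C, then exposed to compounds (0.001 - 77 uM, 11-pnt series) for 20 h. Coelenterazine added; luminescence read to flag secretory-pathway interferers.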
In general terms: Counterscreens check selectivity or assay interference.

Assay [13] is described as follows: qHTS for activators of Nrf2/ARE signaling pathway screened against the NCATS CANVASS Library (AID 1347391). Also: nearly all actives have a fitted effect of over 60% in size. Also: potency is read from the fitted curve at half-maximal effect. As to activation: 0% is about no effect. Put shortly:
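Plate ARE-bla HepG2 cells at 2000/well and let them settle 5 h. Pin-transfer compounds in DMSO, incubate 16 h at 37C. Load CCF4 for 2 h at room temperature and read blue/green fluorescence.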

Assay [14] is described as follows: qHTS for activators of dead-cell proteases activity screened against the NCATS CANVASS Library (AID 1347392).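 Also: luminescence from protease leaking out of membrane-damaged cells cleaving impermeant substrate; 0% is about no effect; rising signal means more cytotoxicity.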 Summed up:
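HepG2 cells (2000/well) attached 18 h at 37C, then exposed 5 h to compounds (11-point qHTS). Dead-cell protease activity read as luminescence from cell-impermeant AAF-aminoluciferin substrate after 15 min at room temperature.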

Assay [15] can be described thus: qHTS for inhibitors of ER calcium dysfunction: SERCaMP assay screened against the NCATS CANVASS Library (AID 1347393).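 Also: series mostly up to about 77 µM; % is scaled to controls: 0 for no effect and ±100 for the full control effect; lower secreted reporter signal means inhibitor of ER calcium depletion; nearly all actives have a fitted effect of over 40% in size.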 Summed up:
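qHTS in SH-SY5Y reporter cells: 16 h compound pretreatment, 4 h thapsigargin, then secreted Gaussia luciferase measured by luminescence.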

Assay [16] can be described thus: Redox Reaction Profiling qHTS: Assay Interference Panel against the NCATS CANVASS Library (AID 1347401).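 Also: 100% = activation by 2 µM chloranil control.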 Summed up: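 Resazurin (5 uM) conversion to resorufin measured with 200 uM DTT in 50 mM HEPES pH 7.3, 50 mM NaCl. Compounds tested in 11-point qHTS series. Fluorescence (ex 525/em 598 nm) read before and after 15 min dark incubation.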
Assay [17] in a line: KB-8-5-11 Cancer Cell Toxicity qHTS against the NCATS CANVASS Library (AID 1347364). Also: nearly all actives have a fitted effect of over 75% in size. Also: potency is read from the fitted curve at half-maximal effect. Summed up: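 Plate 500 KB-8-5-11 cells per well in DMEM + 10% FBS, add compounds by pin transfer, incubate 72 hr at 37C. Add CellTiter-Glo, wait 10 minutes at room temperature, read luminescence.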
The nature of assay [18]: OV-KATE Cancer Cell Toxicity qHTS against the NCATS CANVASS Library (AID 1347345). Also: % is scaled to controls: 0 for no effect and ±100 for the full control effect. Put shortly:
as §1

Assay [19] is described as follows: UWB1.289-WTBRCA1 Cancer Cell Toxicity qHTS against the NCATS CANVASS Library (AID 1347354). Put shortly:
as §2

Assay [20] can be described thus: qHTS for inhibitors of Wild type Zika virus screened against the NCATS CANVASS Library (AID 1347396).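 Also: ATP luminescence of surviving cells so rescue from viral cell killing; series mostly up to about 46 µM; % is scaled to controls: 0 for no effect and ±100 for the full control effect.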 Put shortly:
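Vero 766 cells, 1000/well, o/n attach; cpds pin-transferred (11-pt qHTS); WT Zika added; 72 h, 37C, 5% CO2; CellTiter Glo lumi. Uninfected + vehicle = 100% inhibition.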

As for `CCC(=O)CCCCC[C@@H]1NC(=O)[C@H]2CCCCN2C(=O)[C@H](C(C)C)NC(=O)[C@H](Cc2cn(OC)c3ccccc23)NC1=O`, the Potency in assay [1] is 2.98 µM (active); in assay [2], 7.47 µM (active); in assay [3] it was 14.9 µM (active); in assay [4], 13.3 µM (active); in assay [5], 3.75 µM (active); in assay [6], 18.8 µM (active). In [10], the Potency was 0.747 µM (active). In addition, the Potency entry in assay [7], in assay [11], in assay [12], in assay [13], in [14] and in assay [15] was “inactive” each time. Also, in assay [16], the Potency result was “inactive”. Further, the call in [8] and in assay [9] was inactive.
In the case of `CC(=O)Oc1cc2c(c(OC(C)=O)c1C1CCc3cc(Cl)c(Cl)n31)C(=O)n1c-2cc(Cl)c1Cl` (stereo not drawn), the Potency in assay [1] is 10.6 µM (active); in [2], 3.34 µM (active); in assay [3], 7.47 µM (active); in [4], 4.73 µM (active); in assay [5] it was 13.3 µM (active); in assay [6], 9.41 µM (active). Besides, the Potency in assay [17] was 14.8 µM (active); in [11], 2.09 µM (active). Moreover, in assay [8], the compound was classed as inactive. Also, the Potency entry in assay [13] and in assay [14] was “inactive” each time.
For `O[C@H]1c2ccccc2-c2c3c(cc4c2[C@@H]1NCC4)OCO3`, the Potency entry in assay [18], in assay [3], in assay [19], in [7] and in assay [14] was “inactive” each time. The Potency in assay [1] is 18.8 µM (active); in [13], 18.6 µM (active). The call in assay [8] and in [9] was inactive.
For the compound `COc1cc(C2OCC3C(c4ccc(O)c(OC)c4)OCC23)ccc1O` (stereo not drawn), the activity change, negative = cytotoxicity was -0.541% [at 7.64 µM] in [18]; -13.2% [at 7.64 µM] in [2]; -15.1% [at 7.64 µM] in [3]; -4.99% [at 7.64 µM] in [5]; -3.45% [at 7.64 µM] in [6]. In addition, the outcome in [4] is “inactive [at 7.64 µM]”; in assay [19], “inactive [at 7.64 µM]”; in [17] it was “inactive [at 9.19 µM]”. Moreover, the caspase activation in assay [7] was 6.04% [at 9.19 µM]. Moreover, the activity change, negative = depolarization in [11] was 2.39% [at 9.19 µM]. Also, the activity change, negative = inhibition in [12] was 27.5% [at 15.3 µM]; in assay [15], 43.6% [at 15.3 µM]. Also, the Potency in [13] is 0.305 µM (active). Besides, in assay [14], the activation (cytotoxicity) was 4.3% [at 9.19 µM]. Besides, in assay [20], the activity change, negative = antiviral was -5.5% [at 9.14 µM].
In the case of `C/C(=C\CC[C@@H](C)[C@H]1CC[C@]2(C)C3=CCC4C(C)(C)[C@@H](O)C[C@@H](O)[C@]4(C)C3[C@H](O)C[C@@]12C)CO` (stereo partly drawn), the Potency entry in assay [18], in [5], in [19], in [7], in assay [11] and in [12] was “inactive” in each case. Further, the Potency result in [14] and in assay [16] was “inactive” in each case. Also, the outcome in assay [9] was inactive.
In the case of `COc1cc2c(cc1OC)[C@@H](c1ccc3c(c1)OCO3)C(C)C(C)C2=O` (stereo partly drawn), the Potency result in assay [18], in assay [3], in assay [5], in [6], in assay [19] and in assay [10] was “inactive” each time. Moreover, the Potency entry in [11], in [12] and in assay [14] was “inactive” throughout. Besides, the result in [8], in assay [9] and in assay [20] was inactive. Also, the Potency in assay [17] is 18.7 µM (active).
